# Counter-ions that a name gives are not always drawn. ± gives the standard deviation of the averaged measurements.
# Tested on: Toxoplasma gondii RH (in HFF)
# Assay: parasite growth relative to the screen mean (all compounds = 100%); higher = less inhibition of parasite growth
# Conditions: 5 µM; 72 h; oxygen 21 %
# Procedure, shortened: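 Values give growth relative to the screen mean. The screen mean (all compounds) is set at 100%, and two screens were averaged. Compounds at 5 µM final were placed on confluent human foreskin fibroblasts, which were infected within 2 h with RH β-Gal–GFP Toxoplasma (MOI 1:5) and kept 72 h at 21% O2 before a CPRG β-Gal readout against in-plate standard curves.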
row,Structure (SMILES),parasite growth
1,COc1ccc(C2CC(c3c(O)cc(C)oc3=O)=NCCS2)c(OC)c1 (stereo not drawn),69.6 ± 9.3%
2,O=C1C(SCCO)=C(SCCO)C(=O)c2ccccc21,180 ± 14%
3,N[C@H](C(=O)O)c1ccc(O)c(C(=O)O)c1 [(S)-3-Carboxy-4-hydroxyphenylglycine],153 ± 9.2%
4,CS(=O)(=O)CCNCc1nc(-c2ccc3ncnc(Nc4ccc(OCc5cccc(F)c5)c(Cl)c4)c3c2)cs1,63.4 ± 19%
5,"Nc1nc2c(nc(Br)n2[C@@H]2O[C@@H]3COP(=O)(O)O[C@H]3[C@H]2O)c(=O)[nH]1 [8-Bromo-cGMP, sodium salt]",133 ± 26%
6,CCc1nn(CCCN2CCN(c3cccc(Cl)c3)CC2)c(=O)n1CCOc1ccccc1 [Nefazodone hydrochloride],139 ± 7.4%
7,CCCCC[C@H](O)/C=C/[C@H]1[C@H](O)CC(=O)[C@@H]1C/C=C\CCCC(=O)O [Prostaglandin E2],122 ± 1.1%
8,Cc1cc(C)c(S(=O)(=O)Nc2cccc(C(F)(F)F)c2)c(C)c1,169 ± 30%
9,O=C(Nc1cccc2cccnc12)c1ccc(N2C(=O)[C@@H]3[C@H](C2=O)[C@@H]2C=C[C@H]3C2)cc1 [endo-IWR 1],113 ± 21%
10,O=c1cc(N2CCOCC2)oc2c1ccc1ccccc12,89.2 ± 2.4%
11,Cc1ccc(NC(=O)C(C)C)cc1C1CCN(Cc2ccc(Oc3ccc(F)c(F)c3)cc2)CC1,< 0%
12,CN(C)CCCN1c2ccccc2CCc2ccc(Cl)cc21 [Clomipramine hydrochloride],38.4 ± 2.9%
13,N[C@H]1CCN(O)C1=O,94.9 ± 34%
14,COc1cc(Br)c(S(=O)(=O)Nc2ccc(Cl)c(O[C@@H]3CCN(C)C3)c2)cc1OC,57.1 ± 16%
15,CCN(CC)CCCC(C)Nc1nc(C)cc(Nc2ccc3nc(C)cc(N)c3c2)n1 (stereo not drawn),127 ± 2.7%
16,COc1ccccc1N1CCN(CCCCNC(=O)c2ccc(-c3ccc(C(C)=O)cc3)cc2)CC1,156 ± 28%
17,CC1(CN2CCC(n3c(=O)[nH]c4ccccc43)CC2)OCc2ccccc2-n2cccc21 (stereo not drawn),113 ± 47%
18,CC(C)C[C@H](NC(=O)[C@@H](O)[C@H](N)Cc1ccccc1)C(=O)O [Bestatin],136 ± 6.9%
19,CC1(C)CCC(C)(C)c2cc(C(=O)Nc3ccc(C(=O)O)cc3)ccc21,113 ± 4.7%

row,Structure (SMILES),parasite growth
1,O=C(NCCNCC(O)COc1ccc(O)cc1)N1CCOCC1 (stereo not drawn) [Xamoterol hemifumarate],117 ± 12%
2,CCCn1c(=O)[nH]c2nc(-c3ccc(S(=O)(=O)O)cc3)[nH]c2c1=O,112 ± 5.7%
3,O=C1N(c2ccccc2)c2ccccc2C1(Cc1ccncc1)Cc1ccncc1 [Linopirdine dihydrochloride],56.5 ± 15%
4,CCCCCCCC/C=C\CCCCCCCC(=O)NCCO [Oleylethanolamide],135 ± 21%
5,Nc1ncnc2c1ncn2C1CCCO1 (stereo not drawn),70.4 ± 16%
6,OC[C@H]1O[C@@H](n2cnc3c(NC4CCCC4)ncnc32)[C@H](O)[C@@H]1O [N6-Cyclopentyladenosine],77.4 ± 7.7%
7,O=C(NCCCN1CCC2(CC1)OCc1ccccc12)[C@H]1CCCN1Cc1ccccc1,136.9 ± 0.99%
8,CCN(CC)CCOCCOC(=O)C1(c2ccccc2)CCCC1 [Carbetapentane citrate],137 ± 18%
9,O=c1cc(-c2cccc3c2Sc2ccccc2S3)oc(N2CCOCC2)c1,112 ± 15%
10,CN(C)c1nc(N)c(C(=O)Nc2cccnc2)nc1Cl [ACDPP hydrochloride],88.7 ± 3%
11,O=c1c(O)c(-c2ccc(O)cc2)oc2cc(O)cc(O)c12 [Kaempferol],155 ± 7.1%
12,COc1ccc(/C=C/C(=O)Nc2ccccc2C(=O)O)cc1OC [Tranilast],111 ± 30%
13,COc1ccc(CN(CCN(C)C)c2ccccn2)cc1 [Mepyramine maleate],115 ± 5.5%
14,O=[N+]([O-])c1cccc2cn[nH]c12 [7-Nitroindazole],124.7 ± 0.72%
15,COc1ccc(S(=O)(=O)N2c3ccc(Cl)cc3[C@](O)(c3ccccc3Cl)[C@@H]2C(=O)N2CCC[C@H]2C(N)=O)cc1OC,144 ± 26%
16,N#Cc1c(O)c2c(-c3ccc(-c4ccccc4O)cc3)csc2[nH]c1=O,131 ± 14%
17,COC(=O)c1c(-c2cc(OC)c(OC)c(OC)c2)c2ccnc(OCc3ncccn3)c2c(=O)n1Cc1ccnc(C)c1 [T 0156 hydrochloride],89.9 ± 14%
18,CN(CCOc1ccc(C[C@H](Nc2ccccc2C(=O)c2ccccc2)C(=O)O)cc1)c1ccccn1,30 ± 17%
19,O=C1NC(=O)C(c2ccccc2[N+](=O)[O-])=C1Nc1ccc(O)c(Cl)c1,155 ± 3.7%
